Data on 29 molecules can be found in PubChem BioAssay (NCI).

What all share (assay): NCI-60 one-dose screen, 48 h (100 = growth as untreated, 0 = no growth, -100 = all killed)
Common to all, as to conditions: 10 µM unless noted

In test [1] the test system is T-47D breast.
For test [2], the system named is BT-549 breast.
Test [3] deals with MDA-MB-435 melanoma.
The test system of test [4] is SW-620 colon.
For test [5], the system named is MCF7 breast.
The subject of test [6] is HCT-116 colon.
Test [7] deals with HCC-2998 colon.
The test system of test [8] is KM12 colon.

This is part of a sample that, as a whole, favours compounds with a hit. Of some 83,000 tested, about 20% had one in any assay.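 Activity criterion: percent growth below 10, measured after cells in 96-well plates were exposed to a single compound concentration for 48 hours.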 Values without a mark were called inactive. Calls of active or inactive are those of the source.

In the case of `CN(C)CCCN=c1cc2c(=O)n(CCCN(C)C)c(=O)c3c(NCCCN(C)C)cc4c(O)n(CCCN(C)C)c(=O)c1c4c3-2`, the growth is -1.16% (active) in test [1]; 37% in test [2]; -52.8% (active) in test [3]; -14.6% (active) in test [4]; 0.771% (active) in test [5]; -29.7% (active) in test [6]. Besides, the figures for the growth in test [7] and in test [8] were 13.8% and 3.01% (active), respectively.

`COc1ccc(C(=O)COc2ccc(/C=C3\Oc4ccc5ccccc5c4C3=O)cc2)cc1`: the growth in test [1] was 55.8%; in test [2], 45.1%; in test [3], 101%; in test [4], 94.6%; in test [5], 36.3%; in test [6] it was 85.9%. Moreover, the growth was 97.9% in test [7] and 90.9% in test [8].

`N#Cc1c(NC(=O)c2ccco2)[n+]([O-])c2ccccc2[n+]1[O-]`: the growth in test [1] was 90.8%; in test [2], 92.9%; in test [3] it was 107%; in test [4], 107%; in test [5], 71.3%; in test [6], 93.8%. The growth in test [7] is 98.3%; in test [8], 109%.

Regarding `O=C(/C=C/c1ccc([N+](=O)[O-])cc1)c1ccc2c3c(cccc13)CC2`, the growth in test [1] is 69.1%; in test [2], 84%; in test [3], 97.8%; in test [4] it was 47.1%; in test [5], 22%; in test [6] it was 38.6%. In addition, the growth was 79.3% in test [7] and 72.5% in test [8].

As to `Cc1ccc(-c2c3c(N)c4c(nc3nc3c2c(C)nn3-c2ccccc2)CCC4)cc1`, the growth in test [1] was 103%; in test [2] it was 90.4%; in test [3], 103%; in test [4], 6.36% (active); in test [5], 14.9%; in test [6], -72.5% (active). In addition, the growth is 100% in test [7] and 79.8% in test [8].

Take `Cc1sc2nc(N3CCCCC3)[nH]c(=O)c2c1C`: the growth was 84.2% in test [1]; 99.1% in test [2]; 103% in test [3]; 96.2% in test [4]; 96.1% in test [5]; 93.2% in test [6]. The growth in test [7] was 98%; in test [8], 102%.

For the molecule `CC(=O)N1N=C(c2ccc(C(F)(F)F)cc2)CC1c1ccc2c(c1)OCO2` (configuration not stated), the growth is 86.2% in test [1]; 93.7% in test [2]; 78.2% in test [3]; 88.4% in test [4]; 78.6% in test [5]; 45.5% in test [6]. Also, the figures for the growth in test [7] and in test [8] were 94.3% and 89.2%, respectively.

Turning to `CSc1nc(Nc2ccc(S(=O)(=O)Nc3ccon3)cc2)c(C#N)c(-c2ccc(Cl)cc2)n1`, the growth was 97% in test [1]; 90.5% in test [2]; 97.9% in test [3]; 70.5% in test [4]; 94.3% in test [5]; 65.8% in test [6]. In addition, the growth is 94.4% in test [7] and 104% in test [8].

On to `CCOC(=O)CCC(=O)O[C@H]1[C@H](O[C@@H]2[C@@H](C)[C@H](O[C@H]3C[C@@](C)(OC)[C@@H](O)[C@H](C)O3)[C@@H](C)C(=O)O[C@H](CC)[C@@](C)(O)[C@H](O)[C@@H](C)C(=O)[C@H](C)C[C@@]2(C)O)O[C@H](C)C[C@@H]1N(C)C`, for which the growth in test [1] is 97.1%; in test [2] it was 97.3%; in test [3] it was 105%; in test [4], 107%; in test [5] it was 113%; in test [6] it was 99.7%. The values for the growth in test [7] and in test [8] were 105% and 111%, respectively.

Regarding `NS(=O)(=O)c1cc2c(cc1Cl)NC=NS2(=O)=O`, the growth is 97.7% in test [1]; 95.9% in test [2]; 102% in test [3]; 111% in test [4]; 96.9% in test [5]; 98% in test [6]. The growth is 93.4% in test [7] and 106% in test [8].

`COc1ccc(/C=C2/SC(=Nc3c(C)nn(-c4ccccc4)c3N)NC2=O)cc1`: the growth in test [1] was 60.9%; in test [2], 26.8%; in test [3] it was -38.9% (active); in test [4] it was 18.5%; in test [5] it was 8.99% (active); in test [6] it was 16.8%. Further, the growth in test [7] is 53.5%; in test [8], 28.6%.

As for `Nc1ccccc1-c1ccn[nH]1`, the growth in test [1] was 93.5%; in test [2] it was 91.2%; in test [3], 93.2%; in test [4], 96.7%; in test [5], 100%; in test [6] it was 92.7%. The growth was 97.2% in test [7] and 82.3% in test [8].

Turning to `O=Cc1ncc(-c2ccc(C(F)(F)F)cc2)c(NC2CCCCCC2)n1`, the growth in test [1] was -19% [100 µM] (active); in test [2], -93.4% [100 µM] (active); in test [3], -88.1% [100 µM] (active); in test [4], -44.4% [100 µM] (active); in test [5] it was -86.3% [100 µM] (active); in test [6] it was -94.3% [100 µM] (active). The growth was -74.4% [100 µM] (active) in test [7] and -87.6% [100 µM] (active) in test [8].

On to `O=C(c1ccccc1)c1ccc(Oc2ccc([N+](=O)[O-])cc2[N+](=O)[O-])cc1`, for which the growth was 66.1% in test [1]; -1.35% (active) in test [2]; -43.7% (active) in test [3]; 3.07% (active) in test [4]; 15.6% in test [5]; -12.8% (active) in test [6]. Moreover, the growth was 97.8% in test [7] and -17.8% (active) in test [8].

Turning to `Cc1cc(C)c(C(=O)c2cccs2)c(C)c1`, the growth in test [1] is 102%; in test [2], 109%; in test [3] it was 122%; in test [4] it was 107%; in test [5], 99%; in test [6], 101%. In addition, the growth in test [7] was 106%; in test [8], 110%.

For `COc1ccc(-c2cc(-c3nnc(SCC(=O)Nc4ccc(C(C)=O)cc4)n3-c3ccccc3)c3ccccc3n2)cc1OC`, the growth in test [1] is 84%; in test [2], 86.1%; in test [3], 105%; in test [4], 104%; in test [5], 95.2%; in test [6] it was 83.4%. The results for the growth in test [7] and in test [8] were 99.6% and 95.9%, respectively.

For the molecule `O=C(Nc1ccccc1)c1cc(-n2cnc([N+](=O)[O-])c2)cc(-n2cnc([N+](=O)[O-])c2)n1`, the growth in test [1] is 107%; in test [2], 113%; in test [3], 122%; in test [4], 99.7%; in test [5], 116%; in test [6], 103%. Besides, the growth in test [7] was 65.2%; in test [8], 94.1%.

`c1ccc2c(-c3nc4ccccc4[nH]3)cccc2c1`: the growth in test [1] was 36%; in test [2] it was 24.3%; in test [3] it was -19% (active); in test [4], 16.8%; in test [5] it was 17.2%; in test [6], 16.7%. The growth in test [7] is 57.5%; in test [8], 21.8%.

As to `O=C(COc1cccc(/C=C2\Cc3ccccc3C2=O)c1)c1ccc(Cl)cc1`, the growth in test [1] was 80%; in test [2], 99.4%; in test [3] it was 114%; in test [4], 97.2%; in test [5], 78%; in test [6] it was 100%. The growth is 102% in test [7] and 105% in test [8].

In the case of `Cc1onc(-c2ccccc2Cl)c1C(=O)N[C@@H]1C(=O)N2[C@@H]1SC(C)(C)[C@@H]2C(=O)O`, the growth was 98.1% in test [1]; 100% in test [2]; 107% in test [3]; 110% in test [4]; 101% in test [5]; 101% in test [6]. The growth is 99.6% in test [7] and 108% in test [8].

Turning to `Nc1ccc2c(c1)C(=O)c1cc(Cl)c(Cl)cc1-2`, the growth is 91% in test [1]; 85.2% in test [2]; 102% in test [3]; 101% in test [4]; 69.2% in test [5]; 93.5% in test [6]. In addition, the values for the growth in test [7] and in test [8] were 98% and 92.8%, respectively.

`COc1ccc(/C=C2\CCc3ccccc3C2=O)cc1`: the growth is 92.5% in test [1]; 97.9% in test [2]; 9.53% (active) in test [3]; 66.9% in test [4]; 85.7% in test [5]; 94.3% in test [6]. Moreover, the growth in test [7] was 80.4%; in test [8], 44.6%.

With `COc1cc(/C(Cl)=C/C=C/C(=O)c2c(C)[n+]([O-])c3ccc(Cl)cc3[n+]2[O-])cc(OC)c1OC`, the growth in test [1] was 22.3%; in test [2], 36.5%; in test [3] it was 6.9% (active); in test [4] it was 1.65% (active); in test [5] it was 0.61% (active); in test [6], 2.9% (active). Also, the growth is 83.2% in test [7] and 33% in test [8].

`Cc1cc(C)c2c(N)c3cccc(C)c3nc2n1`: the growth in test [1] is -3.39% (active); in test [2], 0.0119% (active); in test [3], 2.84% (active); in test [4] it was -1.92% (active); in test [5], 6.02% (active); in test [6], -39.4% (active). Moreover, the growth in test [7] is -38.7% (active); in test [8], 6.37% (active).

Consider `COP(=O)(OC)C(c1ccccc1)(c1ccccc1)c1ccccc1`, for which the growth in test [1] is 88.8%; in test [2], 117%; in test [3], 91.2%; in test [4] it was 98.1%; in test [5], 103%; in test [6], 73.1%. In addition, the growth was 114% in test [7] and 93.7% in test [8].

`Cc1cc(C)nc(NS(=O)(=O)c2ccc(Nc3nc4nc(SCc5ccccc5)nc(-c5ccc(O)cc5)c4c(=O)[nH]3)cc2)n1`: the growth in test [1] is 79.1%; in test [2], 107%; in test [3], 94.9%; in test [4], 101%; in test [5] it was 104%; in test [6], 103%. Further, the growth in test [7] was 100%; in test [8], 107%.

With `CC[C@@H](c1ccc(O)c(O)c1)[C@@H](CC)c1ccc(O)c(O)c1`, the growth in test [1] was -8.01% (active); in test [2], 98%; in test [3], 62.9%; in test [4] it was 5.74% (active); in test [5], 98.8%; in test [6], 9.12% (active). The growth in test [7] was 103%; in test [8] it was 102%.

For `CC(=O)Nc1c(Cl)cc2c(c1Cl)Cc1ccccc1-2`, the growth is 89.5% in test [1]; 98.8% in test [2]; 122% in test [3]; 103% in test [4]; 91.1% in test [5]; 99.1% in test [6]. For the same molecule, the growth in test [7] is 107%; in test [8], 97.2%.

In the case of `Cc1cc2c(cc1C)[n+](Cc1ccc3ccccc3n1)cn2Cc1ccc2ccccc2n1`, the growth in test [1] was -1.32% (active); in test [2], -45.9% (active); in test [3] it was -24.5% (active); in test [4], 9.34% (active); in test [5] it was 7.12% (active); in test [6] it was -0.984% (active). Besides, the growth was 3.84% (active) in test [7] and -7.23% (active) in test [8].
